Experimental data taken from the supplement of paper PMC6992640.
± gives the standard deviation of the averaged measurements.

Columns and labels:
Test in all cases: cell viability (% of vehicle); higher = less cytotoxic
Details in all cases: 10 µM; 72 h
HCI01 = tested on: HCI01 (cells of a triple-negative basal-like breast cancer xenograft)
HCI03 = tested on: HCI03 (cells of an ER-positive luminal breast cancer xenograft)
HCI09 = tested on: HCI09 (cells of a triple-negative luminal androgen receptor type breast cancer xenograft)
HCI11 = tested on: HCI11 (cells of an ER-positive luminal breast cancer xenograft)
HCI13 = tested on: HCI13 (cells of an ER-positive luminal breast cancer xenograft)
HCI16 = tested on: HCI16 (cells of a triple-negative basal-like breast cancer xenograft)
UCD52 = tested on: UCD52 (cells of a triple-negative basal-like breast cancer xenograft)
WHIM2 = tested on: WHIM2 (cells of a triple-negative basal-like breast cancer xenograft)
WHIM30 = tested on: WHIM30 (cells of a triple-negative basal-like breast cancer xenograft)
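Also: PDX cells carrying CMV promoter-driven luciferase, viability read as total photon flux per second by IVIS imaging following D-luciferin, vehicle control 0.1% DMSO.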

Structure (SMILES) | cell viability (HCI01) | cell viability (HCI03) | cell viability (HCI09) | cell viability (HCI11) | cell viability (HCI13) | cell viability (HCI16) | cell viability (UCD52) | cell viability (WHIM2) | cell viability (WHIM30)
CC1OC(OC2C(CO)OC(OC3C(CO)OC(O)C(O)C3O)C(O)C2O)C(O)C(O)C1NC1C=C(CO)C(O)C(O)C1O (centres undefined) [Acarbose] | 112 ± 9.7 | 109 | 99 ± 8.6 | 88.2 | 117 ± 12 | 78.5 | 93.3 ± 9.7 | 86 ± 17 | 104 ± 29
Cc1ccc(-c2ncc(Cl)cc2-c2ccc(S(C)(=O)=O)cc2)cn1 [Etoricoxib] | 107 ± 4.3 | 118 | 85.1 ± 16 | 79.9 | 96.7 ± 2.1 | 141 | 77.3 ± 3.4 | 143 ± 16 | 116 ± 13
O=C1Nc2ccc(Cl)cc2C(C#CC2CC2)(C(F)(F)F)O1 (centres undefined) [Efavirenz] | 114 ± 16 | 85.9 | 68.9 ± 7.4 | 99.8 | 82.9 ± 7.3 | 108 | 69.5 ± 1.9 | 69.6 ± 46 | 82.3 ± 17
CC12CCC(O)CC1=CCC1C2CCC2(C)C(n3cnc4ccccc43)=CCC12 (centres undefined) | 119 ± 15 | 58.2 | 54.3 ± 41 | 76.2 | 103 ± 7.5 | 96.3 | 83.2 ± 4.1 | 118 ± 18 | 93.6 ± 13
CCCCc1ncc(C=C(Cc2cccs2)C(=O)O)n1Cc1ccc(C(=O)O)cc1.CS(=O)(=O)O [Eprosartan Mesylate] | 156 ± 27 | 129 | 106 ± 17 | 120 | 108 ± 12 | 134 | 124 ± 9.7 | 123 ± 9.3 | 198 ± 22
CNS(=O)(=O)Cc1ccc2[nH]cc(CCN(C)C)c2c1.O=C(O)CCC(=O)O [Sumatriptan Succinate] | 89.3 ± 18 | 110 | 89.6 ± 31 | 82.8 | 81.4 ± 5.5 | 120 | 101 ± 13 | 106 ± 18 | 106 ± 4.2
CC(C(=O)O)c1cccc(Oc2ccccc2)c1 (centres undefined) [Fenoprofen calcium hydrate] | 98.6 ± 19 | 104 | 94.2 ± 14 | 89 | 101 ± 6.6 | 120 | 85 ± 3.6 | 105 ± 1.2 | 139 ± 25
Cc1nnc(NS(=O)(=O)c2ccc(N)cc2)s1 [Sulfamethizole] | 102 ± 17 | 119 | 91.2 ± 4.5 | 87 | 89.2 ± 14 | 114 | 81.2 ± 3.9 | 91.3 ± 4.2 | 88.3 ± 5
CCCN1CCCCC1C(=O)Nc1c(C)cccc1C.Cl.O (centres undefined) [Ropivacaine hydrochloride monohydrate] | 86.9 ± 16 | 116 | 105 ± 16 | 96.1 | 110.3 ± 0.64 | 117 | 96.2 ± 12 | 90.8 ± 14 | 100 ± 9.1
OCC(O)C(O)C(O)CO (centres undefined) [Xylitol] | 96.8 ± 14 | 133 | 101 ± 15 | 95.5 | 97 ± 3.2 | 101 | 101 ± 7.7 | 90.3 ± 14 | 83.1 ± 8.9
C=C1CCN(C(C)C(O)(Cn2cncn2)c2ccc(F)cc2F)CC1 (centres undefined) [Efinaconazole] | 119 ± 22 | 148 | 83.3 ± 19 | 91.5 | 126 ± 8.9 | 165 | 85.4 ± 5.2 | 95.9 ± 5.9 | 161 ± 25
NC(=O)N1c2ccccc2CC(=O)c2ccccc21 [Oxcarbazepine] | 91.5 ± 16 | 133 | 107 ± 16 | 98.9 | 104 ± 15 | 124 | 99.59 ± 0.42 | 91.2 ± 2.1 | 159 ± 3.8
Cc1cc2c(cc1S(N)(=O)=O)S(=O)(=O)CCC2 [Meticrane] | 109 ± 8.8 | 117 | 102 ± 6.3 | 89 | 103 ± 9.6 | 110 | 96.3 ± 10 | 97 ± 7.5 | 80.4 ± 2.8
COC1C(OC(N)=O)C(O)C(Oc2ccc3c(O)c(NC(=O)c4ccc([O-])c(CC=C(C)C)c4)c(=O)oc3c2C)OC1(C)C.[Na+] (centres undefined) [Novobiocin Sodium] | 126 ± 61 | 153 | 93.1 ± 5.1 | 75.6 | 140 ± 2.5 | 130 | 120 ± 16 | 130 ± 5.4 | 116 ± 15
CN1CCCC(n2nc(Cc3ccc(Cl)cc3)c3ccccc3c2=O)CC1.Cl (centres undefined) [Azelastine HCl] | 142 ± 46 | 106 | 101 ± 1.3 | 69.2 | 113 ± 22 | 116 | 57.6 ± 17 | 78.7 ± 8.4 | 94.9 ± 6.3
Nc1nc(=O)c2ncn(CCC(CO)CO)c2[nH]1 [Penciclovir] | 115 ± 28 | 140 | 92.4 ± 6.6 | 95.3 | 84.4 ± 9.1 | 130 | 110 ± 5.5 | 123 ± 34 | 99.7 ± 8.5
C/C=C/C1=C(C(=O)O)N2C(=O)[C@@H](NC(=O)[C@H](N)c3ccc(O)cc3)[C@@H]2SC1 [Cefprozil] | 97.6 ± 3.2 | 174 | 103 ± 22 | 97 | 85.4 ± 1.5 | 115 | 107 ± 8.6 | 93.4 ± 26 | 115 ± 7.5
Br.CN1CCCC1Cc1c[nH]c2ccc(CCS(=O)(=O)c3ccccc3)cc12 (centres undefined) [Eletriptan HBr] | 91.4 ± 17 | 108 | 80.12 ± 0.74 | 86.1 | 83.7 ± 7.3 | 113 | 87 ± 9.9 | 83.3 ± 4.5 | 163 ± 24
Cl.NCCCC(N)(C(=O)O)C(F)F.O (racemic) [DL-α-Difluoromethylornithine (hydrochloride hydrate)] | 94.2 ± 12 | 94 | 92.3 ± 10 | 65.9 | 80.9 ± 5.2 | 99.2 | 85.3 ± 3.9 | 91.9 ± 5.5 | 97.1 ± 3.2
O=C([O-])C(O)C(O)C(O)C(O)C(O)CO.O=C([O-])C(O)C(O)C(O)C(O)C(O)CO.[Ca+2] (centres undefined) [Calcium Gluceptate] | 134 ± 3.3 | 162 | 112 ± 4.9 | 127 | 110 ± 8.2 | 124 | 87.2 ± 13 | 109 ± 3.2 | 141 ± 8.1
Cc1ccc(-n2[nH]c(C)c(NN=C3C=CC=C(c4cccc(C(=O)O)c4)C3=O)c2=O)cc1C.NCCO.NCCO [Eltrombopag Olamine] | 82.7 ± 71 | 79.3 | 26.4 ± 4 | 71 | 43.8 ± 1.1 | 119 | 76.8 ± 6.6 | 36.8 ± 0.9 | 104 ± 17
